According to PubChem BioAssay AID504834 (National Center for Advancing Translational Sciences (NCATS), 2011):
Screen size: about 320,000 compounds; about 22,000 (6.9%) were called active. A call without a number means that no potency is given here. Another 27% or so got no clear call; they are omitted. Calls follow the shape of the dose curve; as a rule, active = well fitted inhibition curve with a large enough effect; inconclusive = small, poorly fitted or top-dose-only effect, or another doubt; inactive = no such curve, though single readings can be large or run the other way. This excerpt belongs to a sample that is enriched for actives.

Experiment: Primary qHTS for delayed death inhibitors of the malarial parasite plastid, 96 hour incubation
Conditions: P. falciparum luciferase reporter growth; series mostly up to 28.7 µM
In short: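 Readout is luminescence from an integrated firefly luciferase in P. falciparum. Red cells, 2% hematocrit and 0.05% parasitemia final, were cultured with compound through two parasite generations (96 hours) at 37 C, 5% CO2.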
Potency is read from the fitted curve at half-maximal effect.

| SMILES | Potency | activity change, negative = inhibition |
| --- | --- | --- |
| CC(=O)Nc1ccc(NC(=O)CCN2C(=O)C3CC=CCC3C2=O)cc1 (stereo not given) | inactive |  |
| Cc1cc(C)nc(N/N=C/c2ccc([N+](=O)[O-])o2)n1 | 5.22 µM (active) |  |
| Cc1ccc(C(=O)NNC(=O)c2ccc3c(c2)OCCO3)cc1 | inactive |  |
| OC(CNCc1ccc2c(c1)OCO2)COc1ccccc1 (stereo not given) | inactive |  |
| Cc1ccnc(N2C(=O)c3ccc([N+](=O)[O-])cc3C2=O)c1 | inactive |  |
| CN1CCN(Cc2nc3cc(NC(=O)COc4ccc([N+](=O)[O-])cc4)ccc3n2C)CC1 | inactive |  |
| CC(=O)c1cccc(NC(=S)N2CCN(S(C)(=O)=O)CC2)c1 | inactive |  |
| O=C(NC(=S)Nc1ccc(Cl)c(C(=O)O)c1)c1cncc(Br)c1 | inactive |  |
| Cc1ccc(NC(=O)[C@H](Cc2ccccc2)NC(=O)C2CCNCC2)cc1 | inactive |  |
| COC(=O)c1ccc(NC(=O)CSc2nnc(C3CC3)n2C)cc1 | inactive |  |
| Cc1c(Cl)c([N+](=O)[O-])nn1Cc1ccc(C(=O)N/N=C\c2cc(Cl)ccc2O)o1 | 3.7 µM (active) |  |
| Cc1ccc(S(=O)(=O)N(C)CC(=O)NCCc2c[nH]c3ccccc23)cc1 | inactive |  |
| NC(=O)c1oc2ccccc2c1NC(=O)CS(=O)(=O)c1ccccc1 | inactive |  |
| Cc1nn(Cc2ccccc2)c(C)c1NS(=O)(=O)c1ccccc1 | 10.4 µM (active) |  |
| C/C(=N\NC(N)=S)c1cccnc1 | inactive |  |
| Cc1ccc(C(=O)OCC(=O)Nc2ccc(Cl)cn2)cc1S(=O)(=O)N1CCOCC1 | inactive |  |
| Cn1c(SCC(=O)c2ccccc2)ncc(C(=O)Nc2ccc(F)cc2)c1=O | inactive |  |
| OC(c1nc2ccccc2[nH]1)C(O)C(O)C(O)c1nc2ccccc2[nH]1 (stereo not given) | inactive |  |
| O=C1C=CC(=O)N1c1ccc(N2CCCCC2)cc1 | inactive |  |
| COc1ccc(C(=O)NC(C)CCc2ccccc2)c(OC)c1 (stereo not given) | inactive |  |
| O=C(O)C1CCCN(S(=O)(=O)c2cccc3cccnc23)C1 (stereo not given) | 2.08 µM (active) |  |
| COc1ccc(C2Nc3ccccc3C(=O)N2Cc2ccccc2)cc1Cn1nnc2ccccc21 (stereo not given) | 3.29 µM (active) |  |
| CCCCCCn1cc(C(=O)O)c(=O)c2cc(F)c(N3CCCCC3)cc21 | inactive |  |
| CC1CCCCC12NC(=O)N(CC(=O)Nc1ccc(S(=O)(=O)Nc3ncccn3)cc1)C2=O (stereo not given) | inactive |  |
| CCNC(=S)N1CCN(C(=O)c2ccco2)CC1 | inactive |  |
| COc1ccc(C(=O)Oc2cc(/C=N/NS(=O)(=O)c3ccc(C)cc3)ccc2OC)cc1 | inactive |  |
| Cc1ccc(Cc2nnc(SCC(=O)Nc3ccc(C)cc3C)[nH]c2=O)cc1 | inactive |  |

| SMILES | Potency | activity change, negative = inhibition |
| --- | --- | --- |
| CCc1ccc(NC(=O)Cn2nnc(C(=O)NCc3ccc4c(c3)OCO4)c2N)cc1 | inactive |  |
| O=C(C1CCC1)N1CCN(S(=O)(=O)c2ccc([N+](=O)[O-])cc2)CC1 | 10.4 µM (active) |  |
| S=C(NCCC1=CCCCC1)Nc1ccccc1 | 0.586 µM (active) |  |
| O=C(CNC(=O)[C@@H]1Cc2ccccc2CN1)NC1CCCCC1 | inactive |  |
| O=C1NCCn2nc3ccccc3c21 | inactive |  |
| COc1cc(/C=N/N2CCN(c3ccccc3)CC2)ccc1OC(C)=O | inactive |  |
| Cn1c2c(c(=O)n(C)c1=O)C(c1cccc([N+](=O)[O-])c1)Nc1ccccc1O2 (stereo not given) | inactive |  |
| CN(NS(=O)(=O)c1cccs1)c1ncc(C(F)(F)F)cc1Cl | inactive |  |
| CCN1C(=O)/C(=C2/Sc3ccccc3N2CCCS(=O)(=O)O)SC1=S | inactive |  |
| O=C(Nc1cccc([N+](=O)[O-])c1)c1ccc2c(c1)OCO2 | inactive |  |
| O=C(NCc1ccco1)/C(=C/c1cccc([N+](=O)[O-])c1)NC(=O)c1ccco1 | inactive |  |
| CC1(C)O[C@@H]2[C@H](O1)[C@@H](COS(=O)(=O)O)O[C@H]2n1ccc(=O)[nH]c1=O | inactive |  |
| CCC(=O)N(C)C(c1ccccc1Cl)c1nnnn1-c1c(C)cccc1C (stereo not given) | 9.28 µM (active) |  |
| CC1CCC(NS(=O)(=O)c2ccc3c(c2)CC(=O)N3)CC1 (stereo not given) | inactive |  |
| O=C(CNCc1ccco1)Nc1cc(S(=O)(=O)N2CCOCC2)ccc1N1CCCC1 | inactive |  |
| COc1ccc(S(=O)(=O)N2CCC(C(=O)NCc3ccco3)CC2)cc1C | 5.22 µM (active) |  |
| Cc1cccc(C)c1NC(=O)NC1=CCCN1C | inactive |  |
| Cc1ccc(-c2nnc(Nc3ccc(C(=O)N(C)C)cc3)c3ccccc23)cc1S(N)(=O)=O | inactive |  |
| CC1CCN(S(=O)(=O)c2ccc(NC(=O)C3CC(=O)N(c4ccccc4)C3)cc2)CC1 (stereo not given) | inactive |  |
| COc1cc(SC)ccc1C(=O)NCCOc1ccccc1Cl | 0.738 µM (active) |  |
| CCOC(=O)C1CCN(C(=O)Cn2nc(C)c3c(C)n(-c4ccccc4)nc3c2=O)CC1 | inactive |  |
| COc1ccc(C(=O)OCC(=O)c2ccc(C)c(S(=O)(=O)N3CCOCC3)c2)cc1OC | inactive |  |
| COc1ccccc1C(=O)NN1C(=O)C2C3C=CC(O3)C2C1=O (stereo not given) | inactive |  |
| CC(C)n1c(COc2ccccc2)nc2ccccc21 | inactive |  |
| COC(=O)C1=C(O)/C(=C/c2ccc(OCC(=O)Nc3ccccc3)cc2)N=C1C | inactive |  |
| Cc1[nH]c(C)c(S(=O)(=O)N2CCN(c3cccc(C(F)(F)F)c3)CC2)c1C(=O)N1CCCC1 | inactive |  |
| CCOc1cc(/C=N/NC(=O)c2cccc(S(=O)(=O)N3CCOCC3)c2)ccc1OCC(=O)N(C)C | inactive |  |

| SMILES | Potency | activity change, negative = inhibition |
| --- | --- | --- |
| COc1cc2ccccc2cc1C(=O)Nc1nc(C)c(C(C)=O)s1 | inactive |  |
| COc1ccc(S(=O)(=O)NCCOc2ccccc2)cc1F | inactive |  |
| CCCCCOC(=O)NCCOC(=O)Nc1ccc(C(=O)OCC)cc1 | 11.7 µM (active) |  |
| CCC(C(=O)OC)n1cnc2c(oc3ccccc32)c1=O (stereo not given) | inactive |  |
| CSc1nc(C)nc(C2CC2)c1C#N | inactive |  |
| COc1cc(C(=O)N/C(=C\c2cn(C)c3ccccc23)C(=O)N2CCOCC2)cc(OC)c1OC | inactive |  |
| COc1ccc(C(=O)Nc2ccc(S(=O)(=O)Nc3onc(C)c3C)cc2)cc1OC | inactive |  |
| Cc1ccc(-n2cc(CN(C)Cc3nccn3C)c(-c3cccc(C)c3)n2)cc1 | 3.7 µM (active) |  |
| O=C(O)C1CC=CCC1C(=O)Nc1ccccc1C(=O)N1CCN(c2ccccc2)CC1 (stereo not given) | inactive |  |
| NC(=O)C1(C(N)=O)OC1c1ccc(Cl)cc1Cl (stereo not given) | inactive |  |
| COc1cccc(CN2CCN(Cc3ccc4cccc(F)c4n3)CC2CCO)c1 (stereo not given) | inactive |  |
| O=C1NNC(c2ccccc2)=N/C1=C\c1ccc(Cl)cc1 | 8.28 µM (active) |  |
| O=C(Nc1cccc([N+](=O)[O-])c1)Nn1cnnc1 | inactive |  |
| CC(C)N1C(=O)C2C(C(=O)NC3CCCCC3)C3C=CC2(O3)C1C(=O)NC1CCCC1 (stereo not given) |  | -1.06% [at 5.75 µM] (inactive) |
| O=C1C=C(c2cccc(Br)c2)C[C@@H](c2ccc(F)cc2)C1 | 2.33 µM (active) |  |
| Cc1cc2cc(CNC(=O)c3cccs3)ccc2[nH]1 | inactive |  |
| COc1ccccc1CCNC(=O)c1c(C)nn(CC(C)C)c1Cl | inactive |  |
| Cc1ccc(NC(=O)CSc2nnc(CNC(=O)c3ccccc3F)o2)cc1 | inactive |  |
| OC(CNC1CCCC1)COc1ccc(F)cc1 (stereo not given) | inactive |  |
| Cc1cccn2c(CNCC(C)Oc3cccnc3)c(C(=O)N3CCOCC3)nc12 (stereo not given) | inactive |  |
| CCCCn1c(N)c(N(CC(C)C)C(=O)c2cnc(C)cn2)c(=O)[nH]c1=O | inactive |  |
| COc1ccc(/C=C/C(=O)c2ccc(OC)cc2O)cc1 | inactive |  |
| COc1ccc(C)cc1NC(=S)N1CCOCC1 | 10.4 µM (active) |  |
| CCOCCCNC(=O)c1c[nH]c2cc(C)ccc2c1=O | inactive |  |
| Cc1ccc2c(c1)N(CC(=O)N1CCCC(C)C1)C(=O)CO2 (stereo not given) | inactive |  |
| CCOC(=O)COc1nc(C)cc(C(F)(F)F)c1C#N | inactive |  |
| O=C(CNC(=O)OCc1ccccc1)NC1CCCCNC1=O (stereo not given) | inactive |  |

| SMILES | Potency | activity change, negative = inhibition |
| --- | --- | --- |
| CCN(CC)S(=O)(=O)c1ccc(N2CCN(C)CC2)c(NC(=O)Nc2ccccc2F)c1 | 13.1 µM (active) |  |
| Cc1ccc(C)c(NS(=O)(=O)c2c(C)[nH]c(C)c2C(=O)N2CCCCC2)c1 | inactive |  |
| Cc1cccc(N2CCN(C(=O)CCS(=O)(=O)c3ccc4c(c3)NC(=O)C(C)S4)CC2)c1C (stereo not given) | inactive |  |
| COc1cc(-c2nnc(NC(=O)C3=COCCO3)o2)cc(OC)c1OC | inactive |  |
| COC(=O)C(C)n1cnc2c(nnn2-c2ccc(F)cc2)c1=O (stereo not given) | inactive |  |
| Cc1cccc(C(=O)OC(C)C(=O)NC2CCCc3ccccc32)c1O (stereo not given) | inactive |  |
| O=C(c1ccco1)N1CCN(C(=O)c2ccc(COc3ccc(F)cc3)o2)CC1 | inactive |  |
| CC(=O)c1ccc(S(=O)(=O)N2CCC(Oc3ccc(-n4cnnn4)cc3)CC2)cc1 | inactive |  |
| CC1CCCC(C)N1C(=O)CSc1nnnn1C1CCCC1 (stereo not given) | inactive |  |
| COc1ccc(C(=O)/C=C/c2cccnc2)c(OC)c1 | inactive |  |
| Cc1ccc(S(=O)(=O)NCC(=O)N(CC(=O)NCC2CCCO2)c2cccc(F)c2)cc1 (stereo not given) | inactive |  |
| CCOc1ccc(CN2CCC(n3nccc3NC(=O)C3CC3)CC2)cc1CO | inactive |  |
| Cc1nnc(Sc2nc3c(c(=O)[nH]c(=O)n3C)n2Cc2ccccc2)s1 | inactive |  |
| Cc1ccc(NC(=O)Nc2nnc(-c3ccncc3)s2)cc1 | 9.28 µM (active) |  |
| COc1ccc(C2/C(=C(/O)c3ccc4c(c3)CC(C)O4)C(=O)C(=O)N2Cc2ccncc2)cc1 (stereo not given) | inactive |  |
| NNC(=O)c1cccc(COCC(F)(F)C(F)F)c1 | inactive |  |
| C/C(=N\NC(=S)NC(C)C)c1ccc(C(C)(C)C)cc1 | 3.7 µM (active) |  |
| CCn1c(SC(C)C(=O)Nc2ccc(N3CCOCC3)cc2)nnc1-c1ccco1 (stereo not given) | inactive |  |
| C[C@@H]1O[C@@H](OC[C@H]2O[C@@H](Oc3c(-c4ccc(O)cc4)oc4cc(O)cc(O)c4c3=O)[C@H](O)[C@@H](O)[C@@H]2O)[C@H](O)[C@H](O)[C@H]1O | inactive |  |
| O=S(=O)(O)c1nc2ccccc2n1Cc1ccc(Cl)cc1Cl | inactive |  |
| C#C[C@]1(O)CC[C@H]2[C@@H]3CCC4=CC(=O)CC[C@@H]4[C@H]3CC[C@@]21CC | 7.57 µM (active) |  |
| CN(C(=O)COC(=O)Cn1cnc2c1c(=O)n(C)c(=O)n2C)C1(C#N)CCCCC1 | inactive |  |
| O=C(CN1C(=O)c2cccnc2Oc2ccc(Cl)cc21)Nc1ccc(F)cc1 | inactive |  |
| COc1ccc(-n2ncc3c2CC(C)(C)CC3NC(=O)CCc2c(C)nn(C)c2C)cc1 (stereo not given) | 10.4 µM (active) |  |
